In PubChem BioAssay (EPA / NIEHS):
Where “and” joins values, the source holds several entries; their conditions need not be identical. Identical values can stand only once. Inconclusive results are not listed. Calls of active or inactive are those of the source. Rule for the calls: active = hit-call score of the fitted dose curve at least 0.9, where 1 is the maximum; inconclusive = response in the unintended direction; inactive = score below 0.9.

experiment: TOX21_p53_BLA_p2_viability: Viability Assessment in the Tox21 HCT-116 p53 Agonism Beta-lactamase Assay, Phase 2 (AID 2283591);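 note: compound exposure lasted 16 h at 37 °C; actives lower the ATP signal meaning cytotoxicity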
Excerpt: TOX21_p53_BLA_p2 is a cell-based, single-readout assay that uses HCT116, a human intestinal cell line, […] in a 1536-well plate.TOX21_p53_BLA_p2_viability is an assay readout measuring cellular ATP content and detected with CellTiter-Glo Luciferase-coupled ATP quantitation.TOX21_p53_BLA_p2_viability used a type of viability reporter where loss-of-signal activity can be used to understand changes in the cell viability. Furthermore, this assay endpoint can be referred to as a secondary readout, because this assay has produced multiple assay endpoints where this one serves a viability function. To generalize the intended target to other relatable targets, this assay endpoint is annotated to the cell cycle intended target family, where the subfamily is cytotoxicity.
Thawing Method: Place 14 mL of pre-warmed thaw medium into a 15 mL of conical tub. Remove the vial of cells to be thawed from liquid nitrogen and thaw rapidly by placing at 37C in a water bath with gentle agitation for 1-2 minutes. Decontaminate the vial by wiping with 70% ethanol before opening in a biological safety cabinet. Transfer the vial contents drop-wise into 14 mL of thaw medium in a sterile 15-mL conical tub. Centrifuge cells at 900 rpm for 4 minutes and resuspend in thaw medium. Transfer contents to the T75 tissue culture flask containing Thaw Medium and place flask in a humidified 37C/5% CO2 incubator. Switch to growth medium at first passage.Propagation Method: Aspirate medium, rinse once in DPBS, add 0.25% Trypsin/EDTA and swirl to coat the cell evenly. Add an equal volume of Growth Medium to inactivate Trypsin after 2-3 minutes incubation at 37C. Centrifuge cells at 900 rpm for 4 minutes and resuspend in growth medium. Cell should be passage or fed at least twice a week.Assay Protocol: Harvest cells from culture in growth medium and resuspend in assay medium. 2.2 Dispense 4000 cells/5 uL/well into 1536-well black/clear bottom plates using a Multidrop dispenser. After the cells were incubated at 37C for 5 hours, 23 nL of compounds dissolved in DMSO were transferred to the assay plate by a PinTool resulting in a 217-fold dilution. Incubate the plates for 16 hours at 37C, 5% CO2. Add 1 uL of 6X LiveBLAzer FRET B/G (CCF4-AM) Substrate Mixture to each well using a BioRAPTR dispenser and incubate the plates at room temperature for 2 hours. Measure fluorescence intensity at 460 and 530 nm emission and 405 nm excitation by an Envision detector. Data is expressed as the ratio of 460nm/530nm emissions. Add 4 uL of Cell-titer Glo to each well using BioRAPTR and incubate the plates at room temperature for […]. For cell viability readout that measures cytotoxicity, 4 ul/well of CellTiter-Glo reagent was added into the assay plates using a Flying Reagent Dispenser. After 30 min incubation at room temperature, the luminescence intensity in the plates was measured using a ViewLux plate reader.

SMILES | outcome | AC50
NNC(N)=S | inactive | –
COP(=O)(O)OC | inactive | –
CCOP(=S)(NC(C)C)Oc1ccccc1C(=O)OC(C)C (stereo not given) | inactive | –
O=c1ssc(Cl)c1Cl | inactive | –
O=NN1CCCC1 | inactive | –
CCC(C)(C)c1ccc(O)cc1 | inactive | –
Nc1ccc(Cl)cc1 | inactive | –
CC(C)(C)OOC(C)(C)C | inactive | –
CCOc1ccc(C(C)(C)COCc2cccc(Oc3ccccc3)c2)cc1 | inactive | –
CCC1(c2ccccc2)C(=O)N=C(O)NC1=O (stereo not given) | inactive | –
CC(C)Nc1ccc(Nc2ccccc2)cc1 | – | 46.1 µM (active) and 45.9 µM (active) and 23 µM (active)
C=C(C)C(=O)OCC1CO1 (stereo not given) | inactive | –
O=S1(=O)OCC2C(CO1)C1(Cl)C(Cl)=C(Cl)C2(Cl)C1(Cl)Cl (stereo not given) | inactive | –
Cc1cccc(N)c1 | inactive | –
CC1=C(C(=O)Nc2ccccc2)S(=O)(=O)CCO1 | inactive | –
Nc1ccc2ccccc2c1 | inactive | –
O=C(O)C1C(C(=O)O)C2(Cl)C(Cl)=C(Cl)C1(Cl)C2(Cl)Cl (stereo not given) | inactive | –
C=CC(=O)OCC(CC)(COC(=O)C=C)COC(=O)C=C | – | 46.1 µM (active) and 95.1 µM (active)
c1cc2c3c(cccc3c1)CC2 | inactive | –
CCCCOCCOP(=O)(OCCOCCCC)OCCOCCCC | inactive | –

SMILES | outcome | AC50
CCOS(=O)(=O)OCC | inactive | –
CCOP(=S)(OCC)SCn1nnc2ccccc2c1=O | inactive | –
COC(N)=O | inactive | –
ClC1=C(Cl)C2(Cl)C3C(Cl)C(Cl)CC3C1(Cl)C2(Cl)Cl (stereo not given) | – | 50.8 µM (active) and 46 µM (active)
CCOP(=S)(S)OCC | inactive | –
c1nc[nH]n1 | inactive | –
CC1(C)CN=C(NN=C(/C=C/c2ccc(C(F)(F)F)cc2)/C=C/c2ccc(C(F)(F)F)cc2)NC1 | – | 14.7 µM (active)
O=P(Oc1ccccc1)(Oc1ccccc1)Oc1ccccc1 | inactive | –
CCN(CC)c1ccccc1 | inactive | –
O=C(CBr)OCc1ccccc1 | inactive | –
CCCN(CCC)c1c([N+](=O)[O-])cc(C(C)C)cc1[N+](=O)[O-] | inactive | –
C/C(=N\NC(=O)Nc1cc(F)cc(F)c1)c1ncccc1C(=O)O | inactive | –
CCOC(=O)c1ccccc1C(=O)OCC | inactive | –
CCCCN(CCCC)N=O | inactive | –
CO/N=C(/C(=O)OC)c1ccccc1COc1ccccc1C | inactive | –
c1ccc2c(c1)Nc1ccccc1S2 | inactive | –
O=S(=O)(c1ccc(O)cc1)c1ccc(O)cc1 | inactive | –
[N-]=[N+]=[N-] | inactive | –
c1ccc2c(c1)sc1ccccc12 | inactive | –
O=P1(N(CCCl)CCCl)NCCCO1 (stereo not given) | inactive | –
